# From ChEMBL document CHEMBL3988442, “University of Dundee, Small-Polar-MMV Screening Library” (2021)
# Hit rate of the full screen: of about 66,000 compounds, about 960 (1.5%) showed an effect of 50% or more. Shown is part of a subset that was picked to be rich in strong results.
# System: Trypanosoma brucei
# Test: Trypanosoma brucei 72 hour study
# Type: functional, organism-based
# Parameters: scale not given: in the data most compounds retested in dose-response had high values
compound,measurement,setting,value
COCCCNc1c(-c2ccc(Cl)cc2)c(=O)c1=O,Percent Effect,"30.3 µM, […]",13.47%
O=C(c1cnccn1)N1CCCC(Cc2cccc3ncccc23)C1 (stereo not given),Percent Effect,"30.3 µM, […]",-10.31%
CN(C)C(=O)[C@@H]1CCO[C@@H]2CCN(CCOCc3ccccc3)C[C@H]21.O=C(O)C(F)(F)F,Percent Effect,"30.3 µM, […]",-3.678%
CC(C)(C)c1nc(NS(=O)(=O)c2ccccc2F)no1,Percent Effect,"30 µM, 30.03 µM",-17.01%
O=C(NCC1CC1)C1CCC2(CCN(C(=O)c3ccncc3)CC2)O1.O=C(O)C(F)(F)F (stereo not given),Percent Effect,"30.3 µM, […]",-42.23%
Cc1noc(C)c1CN1CCO[C@H]2[C@H](Oc3ncccc3F)CC[C@@H]21.O=C(O)C(F)(F)F.O=C(O)C(F)(F)F,Percent Effect,"30 µM, 30.03 µM",-9.669%
CCCN(CCc1ccccn1)C(=O)CCc1cnn(C)c1,Percent Effect,"30 µM, 30.03 µM",-34.35%
CCN(CC)Cc1ccc(C(=O)N2CCCC2Cn2cccn2)cc1 (stereo not given),Percent Effect,10 µM,-13.25%
CCc1cnc(CN(C)C2CCN(CC(=O)Nc3nccs3)C2)o1 (stereo not given),Percent Effect,10 µM,-37.99%
COc1ccc(N2Cc3nc(=O)n(Cc4cccc(F)c4)n3C2=O)cc1,Percent Effect,"30 µM, 30.03 µM",-5.99%
CCN1CCn2c(C)cnc2C12CCN(C(=O)NCC(C)C)CC2.O=C(O)C(F)(F)F,Percent Effect,"30.3 µM, […]",-30.2%
O=C(Nc1ccccn1)C1CC(=O)N(Cc2ccccn2)C1 (stereo not given),Percent Effect,"30 µM, 30.03 µM",-8.332%
COc1ncccc1NC(=O)C1CC(=O)N(Cc2ccccn2)C1 (stereo not given),Percent Effect,"30 µM, 30.03 µM",55.04%
Cc1ccc(Cl)cc1NC(=O)C1CC(=O)N(Cc2ccccn2)C1 (stereo not given),Percent Effect,"30 µM, 30.03 µM",8.87%
CC(C)(C)NC(=O)CCOc1cccc(F)c1,Percent Effect,10 µM,-74.47%
COc1ccccc1CN1CC[C@]2(C[C@@H](OC)CO2)C1.O=C(O)C(F)(F)F,Percent Effect,"30 µM, 30.03 µM",-26.27%
Cc1nn(C)c2c(NCCCn3cccn3)nc(C(C)C)nc12,Percent Effect,"30.3 µM, […]",-9.582%
COc1cc(C(=O)NCCc2ccc(OC)c(OC)c2)on1,Percent Effect,"30.3 µM, […]",8.881%
COc1cc(C(=O)NCCCc2ccccc2)on1,Percent Effect,"30.3 µM, […]",10.61%
COc1cc(C(=O)NCCc2ccccc2OC)on1,Percent Effect,"30.3 µM, […]",101.4%
Cc1occc1C(=O)N1CCC2(CCN(Cc3ccccn3)C2=O)C1.O=C(O)C(F)(F)F (stereo not given),Percent Effect,"30 µM, 30.03 µM",-18.48%
Cc1cc(C)nc(N2CCN(Cc3nccn3C)CC2)n1.O=CO,Percent Effect,"30.3 µM, […]",-2.711%
Cc1noc(C)c1CN1C[C@@H](OCc2ccccn2)[C@H]2OCCC[C@H]21.O=C(O)C(F)(F)F.O=C(O)C(F)(F)F,Percent Effect,"30 µM, 30.03 µM",-32.5%
O=C(O)C(F)(F)F.O=c1ccc2c([nH]1)CCC(NCc1ccc3c(c1)OCO3)C2 (stereo not given),Percent Effect,"30.3 µM, […]",-24.67%
CC(C)CCN1C2(CCN(C(=O)CN(C)C)C2)c2ccccc2S1(=O)=O.O=C(O)C(F)(F)F (stereo not given),Percent Effect,"30.3 µM, […]",-2.24%
COc1ccc2c(c1)OC1(CCN(Cc3cccc(C)c3)CC1)CC2=O,Percent Effect,"30.3 µM, […]",-0.9536%
same,Percent Effect,"10 mM, 10 mM as filed; unlikely as a test dose",-48.74%
COc1ccc2c(c1)OC1(CCN(Cc3ccccc3C)CC1)CC2=O,Percent Effect,"30.3 µM, […]",99.25%
same,Percent Effect,"10 mM, 10 mM as filed; unlikely as a test dose",-45.93%
COc1ccc2c(c1)OC1(CCN(Cc3ccc(C)cc3)CC1)CC2=O,Percent Effect,"30.3 µM, […]",-15.07%
same,Percent Effect,"10 mM, 10 mM as filed; unlikely as a test dose",-53.52%
CSc1nccc(N2CCCC(c3nccn3C(C)C)C2)n1 (stereo not given),Percent Effect,"30 µM, 30.03 µM",-62.98%
CCOC(=O)C1CCCCN1Cc1c[nH]nc1-c1cc2ccccc2o1 (stereo not given),Percent Effect,"30.3 µM, […]",58.53%
COc1cccc(-c2noc(C3CCN(Cc4ccccc4C)C3)n2)c1.Cl (stereo not given),Percent Effect,"30.3 µM, […]",-12.24%
O=C(C[C@@H]1COC[C@H]2CN(C(=O)c3ccccn3)C[C@@H]12)N1CCCC1.O=C(O)C(F)(F)F,Percent Effect,"30 µM, 30.03 µM",-14.99%
O=C(O)C1CCCN1c1nc(-c2ccc(Cl)c(Cl)c2)cc(C(F)(F)F)n1 (stereo not given),Percent Effect,"30 µM, 30.03 µM",-7.275%
COc1ccc2c(c1)CN(c1cc(N3CCCC3CO)ncn1)CC2 (stereo not given),Percent Effect,"30.3 µM, […]",27.38%
CC1(C)CN(C(CNC2=NCCN2)c2ccc(Cl)cc2)CCO1.I (stereo not given),Percent Effect,"30 µM, 30.03 µM",11.29%
CC(C)CN1CCC(NC(=O)c2ccc(F)cc2Cl)CC1,Percent Effect,"30 µM, 30.03 µM",-22.52%
Cc1nc(-c2ccc(F)cc2)cc(C2CCNCC2)n1,Percent Effect,"30.3 µM, […]",-5.19%
Cc1cccc(CN2CCc3cc(C(=O)O)c(N(C)C)nc3CC2)n1.O=C(O)C(F)(F)F.O=C(O)C(F)(F)F,Percent Effect,"30.3 µM, […]",-4.937%
Cn1cc(-c2csc(N3CCCCCC3)n2)cn1,Percent Effect,"30 µM, 30.03 µM",99.99%
I.c1ccc(OCCNC2=NCCCN2)cc1,Percent Effect,"30 µM, 30.03 µM",-0.004482%
COc1cccc([C@@H]2N[C@H](c3nccs3)Cc3ccsc32)c1OC,Percent Effect,"30.3 µM, […]",100.1%
CNc1nc(C2CCCN2C(C)=O)nc2c1CN(CCO)CC2.O=CO (stereo not given),Percent Effect,"30.3 µM, […]",20.17%
Cc1cccnc1NCCNC(=O)c1cnc(-c2cccs2)nc1O,Percent Effect,"30 µM, 30.03 µM",-4.334%
CC1=Nc2c(c(=O)[nH]n2C2CCCC2)C(c2ccc(O)cc2)S1 (stereo not given),Percent Effect,"30 µM, 30.03 µM",-3.6%
CCn1cc2c(n1)CN(Cc1ccncc1)CC2COCC1CC1.O=C(O)C(F)(F)F.O=C(O)C(F)(F)F (stereo not given),Percent Effect,"30 µM, 30.03 µM",16.48%
Cl.Cn1ccnc1CNC(=O)c1cncc(C2CCNCC2)n1,Percent Effect,"30.3 µM, […]",-8.849%
Fc1cnc(N2CCCC3(COCCN(c4nccs4)C3)C2)nc1.O=C(O)C(F)(F)F.O=C(O)C(F)(F)F (stereo not given),Percent Effect,"30 µM, 30.03 µM",60.81%
